These results are taken from ChEMBL document CHEMBL3988442, “University of Dundee, Small-Polar-MMV Screening Library” (2021).

For some of these results: Results with a measured potency or affinity are listed apart.

Parameters in all cases: scale not given: direction of the effect not stated beside the values
Assay [1] has as its target Protein translocase subunit SecA (Escherichia coli (strain K12)) (UniProt P10408). The assay is described as follows: Assay to Identify E. coli SecA ATPase Inhibitors. Type of assay: functional. The conditions noted are these: 30 µM.
Assay [2] deals with T1, Ubiquitin-activating enzyme e1, putative (Leishmania donovani (strain BPK282A1)) (UniProt E9BSI1).
T1 sequence (whole entry): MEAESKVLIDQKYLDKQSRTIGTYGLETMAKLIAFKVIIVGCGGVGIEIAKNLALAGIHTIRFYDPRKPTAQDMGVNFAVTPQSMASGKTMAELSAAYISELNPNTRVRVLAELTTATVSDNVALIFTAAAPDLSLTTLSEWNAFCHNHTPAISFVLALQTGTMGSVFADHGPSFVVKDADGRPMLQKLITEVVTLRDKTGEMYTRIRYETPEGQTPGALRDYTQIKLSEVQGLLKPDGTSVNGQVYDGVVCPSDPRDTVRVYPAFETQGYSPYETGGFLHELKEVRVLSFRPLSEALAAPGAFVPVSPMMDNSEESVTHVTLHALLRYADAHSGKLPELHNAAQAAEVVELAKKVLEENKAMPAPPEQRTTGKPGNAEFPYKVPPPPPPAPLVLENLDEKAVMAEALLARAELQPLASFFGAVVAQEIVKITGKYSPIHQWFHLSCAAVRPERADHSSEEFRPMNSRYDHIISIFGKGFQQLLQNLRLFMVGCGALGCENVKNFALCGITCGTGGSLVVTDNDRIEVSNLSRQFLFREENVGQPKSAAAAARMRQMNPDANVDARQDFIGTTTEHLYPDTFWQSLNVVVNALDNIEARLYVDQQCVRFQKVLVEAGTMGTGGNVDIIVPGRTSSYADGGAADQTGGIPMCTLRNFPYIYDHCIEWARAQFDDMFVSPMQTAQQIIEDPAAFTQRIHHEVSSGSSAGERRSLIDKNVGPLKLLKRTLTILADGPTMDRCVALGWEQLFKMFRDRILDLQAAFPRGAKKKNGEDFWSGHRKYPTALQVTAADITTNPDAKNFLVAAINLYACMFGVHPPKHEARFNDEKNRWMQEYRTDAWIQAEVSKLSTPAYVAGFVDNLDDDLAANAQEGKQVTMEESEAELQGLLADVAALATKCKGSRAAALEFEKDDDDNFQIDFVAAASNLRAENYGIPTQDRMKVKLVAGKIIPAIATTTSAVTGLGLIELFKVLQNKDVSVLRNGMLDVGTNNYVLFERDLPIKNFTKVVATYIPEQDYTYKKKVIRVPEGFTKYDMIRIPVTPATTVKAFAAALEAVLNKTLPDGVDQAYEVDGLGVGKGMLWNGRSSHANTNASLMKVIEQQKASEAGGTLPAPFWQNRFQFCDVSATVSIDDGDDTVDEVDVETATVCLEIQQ
Briefly: Leishmania donovani Ubiquitin Activating Enzyme (LdE1). It is filed as functional. To be noted: 30 µM.

Assay [3] has as its target AMP-activated protein kinase, AMPK (Homo sapiens) (UniProt P54646+O43741+P54619+Q9UGJ0+Q9Y478+Q13131+Q9UGI9). The assay is described as follows: AMP-dependent Kinase enzyme assay. An in vitro enzyme assay that detects ADP turnover that is directly proportional to AMPK activity. This uses naive AMPK that is activated during the assay with MK-8722. The conditions noted are these: 30 µM. It is filed as functional.

Assay [4] has as its target Sialic acid-binding Ig-like lectin 9 (Homo sapiens) (UniProt Q9Y336). The assay is described as follows: Hs-Siglec9 ALPHAscreen SOP 20170721. The conditions noted are these: 10 µM. For orientation: Bead proximity is the source of the signal in Alpha formats.
Another assay relates to Trypanosoma cruzi. The assay is described as follows: Trypanosoma cruzi phosphomannomutase and mannose-1-phosphate guanylyltransferase assay. It is filed as functional. To be noted: 10 µM.
In assay [5] the target is T2, Arginase-2, mitochondrial (Homo sapiens) (UniProt P78540).
T2 sequence (whole entry): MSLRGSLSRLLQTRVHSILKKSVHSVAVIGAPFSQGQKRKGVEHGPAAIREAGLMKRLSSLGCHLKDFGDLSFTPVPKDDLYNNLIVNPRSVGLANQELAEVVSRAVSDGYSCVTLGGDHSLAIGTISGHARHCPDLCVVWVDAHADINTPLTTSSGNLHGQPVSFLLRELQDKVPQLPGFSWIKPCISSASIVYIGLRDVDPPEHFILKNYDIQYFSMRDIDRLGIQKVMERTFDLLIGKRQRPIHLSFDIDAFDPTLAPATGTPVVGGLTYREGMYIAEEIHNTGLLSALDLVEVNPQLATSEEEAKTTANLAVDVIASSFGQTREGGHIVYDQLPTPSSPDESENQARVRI
Briefly: in vitro enzyme assay to detect the production of urea directly proportional to the activity of Arginase II. Note: in the data most compounds retested in dose-response had high values. It is filed as functional. The conditions noted are these: 33.3 µM.

The target in assay [6] is T3, Proteasome subunit beta (Trypanosoma cruzi) (UniProt O96673).
T3 sequence (whole entry): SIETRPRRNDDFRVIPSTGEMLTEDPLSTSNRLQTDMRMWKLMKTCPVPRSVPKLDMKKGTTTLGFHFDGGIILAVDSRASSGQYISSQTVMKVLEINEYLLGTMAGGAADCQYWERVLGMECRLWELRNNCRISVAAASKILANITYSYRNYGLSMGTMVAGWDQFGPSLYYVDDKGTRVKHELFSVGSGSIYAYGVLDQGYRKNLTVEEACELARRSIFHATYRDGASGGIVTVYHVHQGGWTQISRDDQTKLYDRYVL
The assay is described as follows: Trypanosoma cruzi proteasome chymotrypsin-like activity (TcProtChymo) assay. Note: in the data most compounds retested in dose-response had high values. It is filed as functional. The conditions noted are these: 9.37 µM.

The species named for another assay is Homo sapiens. Briefly: To identify inhibition of the IFN signalling (Jak-Stat) pathway via expression of an eGFP reporter gene under the control of an IFN-stimulated response element (ISRE) containing MxA promoter. Type of assay: functional. To be noted: 30 µM.
The target of assay [7] is T4, Tyrosyl-tRNA synthetase, putative (Trypanosoma cruzi (strain CL Brener)) (UniProt Q4DSP6).
T4 sequence (whole entry): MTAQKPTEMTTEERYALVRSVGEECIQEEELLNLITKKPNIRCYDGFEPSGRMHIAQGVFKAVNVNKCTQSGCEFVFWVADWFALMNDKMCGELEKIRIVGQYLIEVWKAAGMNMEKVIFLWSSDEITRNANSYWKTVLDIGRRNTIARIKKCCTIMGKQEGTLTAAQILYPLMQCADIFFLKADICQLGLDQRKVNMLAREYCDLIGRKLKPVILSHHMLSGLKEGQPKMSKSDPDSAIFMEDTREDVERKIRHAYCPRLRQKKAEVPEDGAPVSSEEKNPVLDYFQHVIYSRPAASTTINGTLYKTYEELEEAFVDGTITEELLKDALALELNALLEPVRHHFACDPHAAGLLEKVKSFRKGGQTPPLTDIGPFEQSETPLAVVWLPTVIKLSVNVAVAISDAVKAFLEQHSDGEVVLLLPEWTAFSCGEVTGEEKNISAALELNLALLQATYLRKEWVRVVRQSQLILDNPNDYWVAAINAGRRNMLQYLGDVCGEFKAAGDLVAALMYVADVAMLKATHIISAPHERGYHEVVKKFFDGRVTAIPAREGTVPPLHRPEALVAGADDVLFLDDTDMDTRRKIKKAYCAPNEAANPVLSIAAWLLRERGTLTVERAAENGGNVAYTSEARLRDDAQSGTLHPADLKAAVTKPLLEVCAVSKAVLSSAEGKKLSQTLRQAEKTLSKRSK
Briefly: Trypanosoma cruzi tyrosyl tRNA synthetase (TcYRS) _High Tyrosine SOP. Note: in the data most compounds retested in dose-response had high values. It is filed as functional. To be noted: 30 µM.

Assay [8] deals with T4, Tyrosyl-tRNA synthetase, putative (Trypanosoma cruzi (strain CL Brener)). Briefly: Trypanosoma cruzi tyrosyl tRNA synthetase (TcYRS) SOP. It is filed as functional. The conditions noted are these: 30 µM.
The target of assay [9] is Chromo domain-containing protein 1 (Saccharomyces cerevisiae (strain ATCC 204508 / S288c) (Baker's yeast)) (UniProt P32657). Briefly: ScCHD-1 Enzyme Inhibition Assay. Note: in the data most compounds retested in dose-response had high values. It is filed as functional. To be noted: 30 µM.
Chromo domain-containing protein 1 (Saccharomyces cerevisiae (strain ATCC 204508 / S288c) (Baker's yeast)), sequence (P32657 whole entry, the tested form may be a part): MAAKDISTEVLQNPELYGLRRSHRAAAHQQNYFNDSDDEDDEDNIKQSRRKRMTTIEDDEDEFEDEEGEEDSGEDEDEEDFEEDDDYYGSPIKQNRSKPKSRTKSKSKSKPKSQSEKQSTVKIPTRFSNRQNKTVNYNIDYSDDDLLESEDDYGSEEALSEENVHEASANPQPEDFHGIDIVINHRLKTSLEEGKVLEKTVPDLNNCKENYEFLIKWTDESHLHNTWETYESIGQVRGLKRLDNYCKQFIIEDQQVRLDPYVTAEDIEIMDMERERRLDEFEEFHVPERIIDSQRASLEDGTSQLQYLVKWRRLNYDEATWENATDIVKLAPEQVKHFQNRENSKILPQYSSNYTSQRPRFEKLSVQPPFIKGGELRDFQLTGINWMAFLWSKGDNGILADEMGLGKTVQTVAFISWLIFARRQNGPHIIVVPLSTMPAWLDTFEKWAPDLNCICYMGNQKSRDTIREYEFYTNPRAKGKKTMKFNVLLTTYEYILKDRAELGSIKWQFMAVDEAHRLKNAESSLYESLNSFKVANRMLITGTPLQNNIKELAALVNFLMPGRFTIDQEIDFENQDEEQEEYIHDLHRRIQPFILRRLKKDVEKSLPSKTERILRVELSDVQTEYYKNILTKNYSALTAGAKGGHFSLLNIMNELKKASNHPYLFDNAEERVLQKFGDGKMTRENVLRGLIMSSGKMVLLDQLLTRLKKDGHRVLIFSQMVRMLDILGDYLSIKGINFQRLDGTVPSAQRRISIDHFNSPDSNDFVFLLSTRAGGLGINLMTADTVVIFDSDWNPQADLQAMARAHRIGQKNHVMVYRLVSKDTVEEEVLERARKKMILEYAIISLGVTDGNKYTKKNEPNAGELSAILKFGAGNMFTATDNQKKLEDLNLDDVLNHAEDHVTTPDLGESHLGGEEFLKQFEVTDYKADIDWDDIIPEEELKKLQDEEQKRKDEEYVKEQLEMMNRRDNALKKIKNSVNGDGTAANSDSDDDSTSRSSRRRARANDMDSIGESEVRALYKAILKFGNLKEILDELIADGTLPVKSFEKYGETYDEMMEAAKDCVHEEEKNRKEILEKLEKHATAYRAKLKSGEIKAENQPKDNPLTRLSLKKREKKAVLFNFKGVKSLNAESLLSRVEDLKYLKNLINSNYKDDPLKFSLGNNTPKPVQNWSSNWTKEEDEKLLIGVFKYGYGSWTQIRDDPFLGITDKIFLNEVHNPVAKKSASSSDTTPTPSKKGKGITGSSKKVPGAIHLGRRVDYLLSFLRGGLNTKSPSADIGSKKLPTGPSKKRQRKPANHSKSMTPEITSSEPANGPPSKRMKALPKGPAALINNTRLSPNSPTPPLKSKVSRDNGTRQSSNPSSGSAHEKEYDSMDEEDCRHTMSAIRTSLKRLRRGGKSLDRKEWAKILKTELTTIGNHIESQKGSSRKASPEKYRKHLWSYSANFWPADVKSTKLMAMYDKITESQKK

Protein translocase subunit SecA (Escherichia coli (strain K12)), sequence (P10408 whole entry): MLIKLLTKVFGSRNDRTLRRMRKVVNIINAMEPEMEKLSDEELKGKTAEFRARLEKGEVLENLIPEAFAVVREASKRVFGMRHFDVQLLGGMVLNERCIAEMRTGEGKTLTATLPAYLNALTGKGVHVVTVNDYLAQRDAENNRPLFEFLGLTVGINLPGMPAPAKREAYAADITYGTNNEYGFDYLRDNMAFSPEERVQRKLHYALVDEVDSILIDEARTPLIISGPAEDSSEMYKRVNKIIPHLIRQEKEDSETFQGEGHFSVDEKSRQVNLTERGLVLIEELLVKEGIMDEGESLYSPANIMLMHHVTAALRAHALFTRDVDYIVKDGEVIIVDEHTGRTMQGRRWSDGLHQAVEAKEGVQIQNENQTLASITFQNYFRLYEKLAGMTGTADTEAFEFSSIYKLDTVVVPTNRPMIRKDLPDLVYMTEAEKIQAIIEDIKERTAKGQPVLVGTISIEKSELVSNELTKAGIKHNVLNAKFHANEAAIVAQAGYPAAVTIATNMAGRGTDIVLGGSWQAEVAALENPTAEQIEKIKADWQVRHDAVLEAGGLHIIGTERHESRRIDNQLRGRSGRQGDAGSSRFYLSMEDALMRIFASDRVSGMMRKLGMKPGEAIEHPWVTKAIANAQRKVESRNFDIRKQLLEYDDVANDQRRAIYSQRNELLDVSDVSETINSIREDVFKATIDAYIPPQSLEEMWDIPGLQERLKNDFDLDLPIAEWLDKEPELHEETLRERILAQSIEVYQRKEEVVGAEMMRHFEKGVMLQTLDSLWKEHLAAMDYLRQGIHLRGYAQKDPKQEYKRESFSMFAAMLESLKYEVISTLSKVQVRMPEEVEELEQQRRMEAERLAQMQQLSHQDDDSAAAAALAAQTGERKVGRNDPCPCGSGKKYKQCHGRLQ
Sialic acid-binding Ig-like lectin 9 (Homo sapiens), sequence (Q9Y336 whole entry): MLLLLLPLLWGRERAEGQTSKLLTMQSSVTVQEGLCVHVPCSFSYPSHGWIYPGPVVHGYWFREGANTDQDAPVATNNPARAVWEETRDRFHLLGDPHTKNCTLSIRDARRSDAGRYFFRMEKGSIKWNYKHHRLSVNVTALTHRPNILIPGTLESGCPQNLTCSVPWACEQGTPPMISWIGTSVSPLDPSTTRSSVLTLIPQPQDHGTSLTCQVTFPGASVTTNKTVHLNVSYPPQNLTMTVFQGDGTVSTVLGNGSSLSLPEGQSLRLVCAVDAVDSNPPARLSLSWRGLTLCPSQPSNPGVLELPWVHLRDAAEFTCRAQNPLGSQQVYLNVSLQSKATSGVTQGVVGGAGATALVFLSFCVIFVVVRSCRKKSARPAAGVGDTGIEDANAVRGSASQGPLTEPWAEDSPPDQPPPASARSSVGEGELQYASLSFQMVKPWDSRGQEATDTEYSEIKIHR

Consider `CCc1nc(CN2CCCN(Cc3cnn(C)c3)CC2)no1`, for which the Percent Effect is 2.29% in assay [1]; 5.48% in assay [2]; -1.06% in assay [3]; 0.0732% in assay [4]; -2.35% in the assay with Trypanosoma cruzi; 0% in [5]. The Percent Effect was 17.2% in [6]; 3.79% in the assay filed under Homo sapiens; 4.3% in assay [7]; 12.5% in assay [8]; -13.7% in assay [9].
`Cc1ccc(C)c(C(NC(=O)C(C)(C)C)c2cccnc2)c1` (stereo unspecified): the Percent Effect is -1.95% in [1]; 13% in [2]; 3.34% in [3]; -1.13% in assay [4]; 4.63% in the assay with Trypanosoma cruzi; -0.645% in assay [5]. Further, the Percent Effect was 14.3% in [6]; 21.8% in the assay filed under Homo sapiens; 4.23% in assay [7]; 6.41% in [8]; -10.2% in [9].
For `O=C(COCC1CC1)N1CCCC(n2cccn2)C1` (stereo unspecified), the Percent Effect is -2.32% in [1]; 13.9% in [2]; 1.73% in assay [3]; -2.9% in assay [4]; -2.36% with Trypanosoma cruzi; 2.8% in [5]. Further, the Percent Effect in [6] is 13.4%; in the assay listed under Homo sapiens, -5.32%; in [7], -1.04%; in assay [8], -7.59%; in assay [9], -22.9%.
Take `O=C(NC1(c2cccc(F)c2)CCOCC1)c1ccoc1`: the Percent Effect is -5.15% in assay [1]; 5.2% in assay [2]; -0.889% in assay [3]; 5.11% in assay [4]; 2.46% in the assay with Trypanosoma cruzi; -6.9% in assay [5]. In addition, the Percent Effect in assay [6] was 1.33%; in the assay listed under Homo sapiens, -3.68%; in assay [7] it was 2.15%; in assay [8], 8.64%; in assay [9] it was -3.25%.
`Cc1cc(C)n(CC2CCCN2C(=O)Cc2c(C)noc2C)n1` (stereo unspecified): the Percent Effect in assay [1] was -7.56%; in [2], 8.11%; in [3] it was -14.7%; in assay [4] it was 23.5%; in the assay with Trypanosoma cruzi, 2.92%; in assay [5], -9.62%. Also, the Percent Effect is 9.37% in assay [6]; 15.8% in the assay listed under Homo sapiens; 4.43% in assay [7]; 13.6% in [8]; -11.4% in assay [9].
For `Cc1noc2ncc(C(=O)N(CC3CCOC3)C3CC3)cc12` (stereo unspecified), the Percent Effect in assay [1] was -0.0275%; in assay [2], 7.89%; in assay [3], -3.99%; in assay [4], 3.92%; in the assay with Trypanosoma cruzi, -9.59%; in assay [5], 3.45%. The Percent Effect is 7.69% in assay [6]; 24.4% in the assay listed under Homo sapiens; 0.49% in assay [7]; 4.88% in assay [8]; -5.66% in assay [9].
Turning to `O=C1N(c2cccc(Cl)c2)Cc2nc(=O)n(Cc3cccc(F)c3)n21`, the Percent Effect is -2.59% in [1]; -1.33% in assay [2]; 3.81% in [3]; 5.37% in [4]; -4.71% in the assay with Trypanosoma cruzi; -10.4% in assay [5]. The Percent Effect is 6.1% in [6]; 7.11% in the assay listed under Homo sapiens; -1.06% in [7]; 2.56% in assay [8]; -8.79% in assay [9].
Consider `CCc1ccc(C2CCCCCN2Cc2nc(CCOC)no2)o1` (stereo unspecified), for which the Percent Effect was -1.49% in [1]; 2.6% in assay [2]; 3.4% in assay [3]; 5.24% in assay [4]; 3.05% in the assay on Trypanosoma cruzi; -9.65% in assay [5]. For the same compound, the Percent Effect is 16.5% in assay [6]; 19.7% in the assay filed under Homo sapiens; -14% in assay [7]; -18.5% in assay [8]; -9.18% in assay [9].
Turning to `CC(OCC(F)(F)F)C(=O)NCc1ccc(-n2cncn2)nc1` (stereo unspecified), the Percent Effect in [1] is -1.15%; in [2], 18.2%; in assay [3], 0.466%; in assay [4] it was -5.68%; in the assay with Trypanosoma cruzi, 4.8%; in [5], -22.5%. Further, the Percent Effect in assay [6] is 8.16%; in the assay listed under Homo sapiens it was 21.5%; in assay [7] it was 7.62%; in [8], 23.5%; in [9] it was -24%.
As for `c1ncn(CC2CN(CC3CCCC3)CCO2)n1` (stereo unspecified), the Percent Effect in assay [1] is -3.42%; in [2], 11.4%; in [3], -1.94%; in [4] it was -0.971%; in the assay on Trypanosoma cruzi, -1.54%; in assay [5] it was 6.24%. Further, the Percent Effect in [6] was 11.8%; in the assay listed under Homo sapiens, 10.9%; in assay [7], 0%; in assay [8], 7.59%; in [9], -14%.
Regarding `CCOCCCNc1nc(O)cc(C2CC(=O)N(C)C2)n1` (stereo unspecified), the Percent Effect in [1] is -3.32%; in assay [2] it was 6.76%; in [3], -1.4%; in assay [4], 1.36%; in the assay with Trypanosoma cruzi it was 3.95%; in assay [5], -4.41%. For the same compound, the Percent Effect in assay [6] was 9.83%; in the assay listed under Homo sapiens, -10.5%; in assay [7], 1.07%; in assay [8], 9.09%; in [9] it was -25.9%.
